The values below come from the supplement of paper PMC10849652.

Assay in all cases: log2 fold change, soluble protein after heating vs DMSO (PISA); higher = thermal stabilisation; K562 lysate, 10 uM; active = over 0.2 and 3.5 SD of the protein, either way, in both replicates (recomputed)
Compound in assay [1]: NCC(=O)Nc1ccc(-n2nc(C(F)(F)F)cc2-c2ccc3c(ccc4ccccc43)c2)cc1
In short, it runs like this: (§1)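 A 30 min treatment with 10 μM compound was applied to crude K562 extract at 1 mg/mL protein in PBS pH 7.4 with 1 mM MgCl2. Heating for 3 min spanned 48°C-58°C, after which aliquots were pooled, adjusted to 0.5% NP-40 at 4°C and spun at 21,000xg for 90 min. TMTpro 16plex LC-MS/MS of the supernatant, with channel sums equalised, gave values recorded as log-two fold change in thermal stability against solvent controls, from duplicates.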

Compound in another assay: O=C(CCCCCCC(=O)Nc1ccccc1)NO [vorinostat]
In short, it runs like this:
as §1

Compound in a further assay: O=C(O)c1ccc2c(c1)nc(Nc1cccc(Cl)c1)c1ccncc12 [silmitasertib]
In short, it runs like this: as §1

Compound in assay [2]: O=C1NC(=O)C(c2cnc3ccccn23)=C1c1cn2c3c(cc(F)cc13)CN(C(=O)N1CCCCC1)CC2
The method in brief: as §1

Compound in a further assay: c1cn2cc(-c3ccc4cn[nH]c4c3)nc(Nc3ccc(N4CCOCC4)cc3)c2n1 [entospletinib]
In short, it runs like this:
as §1

Of roughly 8,800 targets only a part is listed; those with a hit were picked by preference. About 0.5% of all pairs of compound and target were hits. Values without a mark were called inactive.

UniProt Q13442, sequence (Q13442 whole entry, looked up): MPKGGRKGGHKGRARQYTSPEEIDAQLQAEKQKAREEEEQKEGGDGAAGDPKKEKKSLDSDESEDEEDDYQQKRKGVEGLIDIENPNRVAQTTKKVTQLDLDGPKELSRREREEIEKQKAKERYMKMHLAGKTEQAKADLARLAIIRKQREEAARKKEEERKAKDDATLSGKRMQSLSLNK
UniProt O15031, sequence (O15031 whole entry, looked up): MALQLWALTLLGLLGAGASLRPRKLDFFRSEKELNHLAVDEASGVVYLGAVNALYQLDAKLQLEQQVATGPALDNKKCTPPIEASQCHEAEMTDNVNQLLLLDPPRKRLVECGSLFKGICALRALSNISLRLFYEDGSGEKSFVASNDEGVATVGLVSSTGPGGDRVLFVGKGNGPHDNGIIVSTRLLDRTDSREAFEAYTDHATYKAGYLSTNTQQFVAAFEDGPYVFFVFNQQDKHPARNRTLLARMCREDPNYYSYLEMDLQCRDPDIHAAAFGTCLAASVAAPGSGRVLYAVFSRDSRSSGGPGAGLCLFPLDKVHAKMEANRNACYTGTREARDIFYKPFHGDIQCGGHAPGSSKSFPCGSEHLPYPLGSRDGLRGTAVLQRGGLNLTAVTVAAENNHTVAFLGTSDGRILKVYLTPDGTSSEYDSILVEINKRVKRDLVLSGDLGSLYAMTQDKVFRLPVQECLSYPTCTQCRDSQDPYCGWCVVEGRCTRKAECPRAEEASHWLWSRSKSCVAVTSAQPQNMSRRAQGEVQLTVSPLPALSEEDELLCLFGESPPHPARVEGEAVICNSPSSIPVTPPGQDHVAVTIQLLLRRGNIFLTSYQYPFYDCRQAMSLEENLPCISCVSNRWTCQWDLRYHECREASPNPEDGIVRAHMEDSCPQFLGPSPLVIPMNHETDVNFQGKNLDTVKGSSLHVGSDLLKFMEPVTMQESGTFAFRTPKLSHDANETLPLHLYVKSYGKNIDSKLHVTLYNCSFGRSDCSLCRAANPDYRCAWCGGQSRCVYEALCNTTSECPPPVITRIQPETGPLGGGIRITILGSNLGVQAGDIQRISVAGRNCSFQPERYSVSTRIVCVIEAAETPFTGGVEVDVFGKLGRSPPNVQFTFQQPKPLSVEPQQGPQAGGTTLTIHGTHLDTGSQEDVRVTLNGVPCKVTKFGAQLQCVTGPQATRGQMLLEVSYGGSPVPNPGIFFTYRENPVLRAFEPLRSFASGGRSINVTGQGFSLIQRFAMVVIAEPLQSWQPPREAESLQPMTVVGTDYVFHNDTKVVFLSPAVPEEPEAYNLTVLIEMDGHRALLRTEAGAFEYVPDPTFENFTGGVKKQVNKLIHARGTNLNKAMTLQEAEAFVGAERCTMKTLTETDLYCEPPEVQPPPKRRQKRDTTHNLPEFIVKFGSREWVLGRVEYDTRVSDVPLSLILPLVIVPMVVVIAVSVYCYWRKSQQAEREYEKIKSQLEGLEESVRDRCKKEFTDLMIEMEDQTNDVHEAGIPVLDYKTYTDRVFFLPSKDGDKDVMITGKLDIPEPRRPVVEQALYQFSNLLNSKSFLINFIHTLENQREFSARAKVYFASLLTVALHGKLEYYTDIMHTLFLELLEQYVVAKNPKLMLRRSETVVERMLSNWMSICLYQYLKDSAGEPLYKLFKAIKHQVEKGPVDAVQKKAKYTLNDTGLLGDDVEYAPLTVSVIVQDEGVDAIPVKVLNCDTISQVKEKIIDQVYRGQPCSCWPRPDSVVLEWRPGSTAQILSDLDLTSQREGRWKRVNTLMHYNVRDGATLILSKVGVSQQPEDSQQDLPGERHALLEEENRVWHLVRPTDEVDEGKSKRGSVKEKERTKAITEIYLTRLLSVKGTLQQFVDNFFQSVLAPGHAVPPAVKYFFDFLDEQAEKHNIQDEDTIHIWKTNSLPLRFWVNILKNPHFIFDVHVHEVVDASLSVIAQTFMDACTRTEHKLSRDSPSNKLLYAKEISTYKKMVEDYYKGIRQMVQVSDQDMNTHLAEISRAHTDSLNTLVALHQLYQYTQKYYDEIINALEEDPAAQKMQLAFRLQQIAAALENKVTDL
UniProt P11309, sequence (P11309 whole entry, looked up): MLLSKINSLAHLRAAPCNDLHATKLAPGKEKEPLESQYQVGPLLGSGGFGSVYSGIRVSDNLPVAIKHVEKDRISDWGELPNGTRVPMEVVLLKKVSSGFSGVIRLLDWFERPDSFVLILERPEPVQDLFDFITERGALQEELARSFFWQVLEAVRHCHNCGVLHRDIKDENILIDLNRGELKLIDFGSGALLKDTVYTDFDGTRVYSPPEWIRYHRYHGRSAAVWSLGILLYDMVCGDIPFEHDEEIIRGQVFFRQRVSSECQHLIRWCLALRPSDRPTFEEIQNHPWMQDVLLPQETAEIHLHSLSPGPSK
UniProt Q9BZL6, sequence (Q9BZL6 whole entry, looked up): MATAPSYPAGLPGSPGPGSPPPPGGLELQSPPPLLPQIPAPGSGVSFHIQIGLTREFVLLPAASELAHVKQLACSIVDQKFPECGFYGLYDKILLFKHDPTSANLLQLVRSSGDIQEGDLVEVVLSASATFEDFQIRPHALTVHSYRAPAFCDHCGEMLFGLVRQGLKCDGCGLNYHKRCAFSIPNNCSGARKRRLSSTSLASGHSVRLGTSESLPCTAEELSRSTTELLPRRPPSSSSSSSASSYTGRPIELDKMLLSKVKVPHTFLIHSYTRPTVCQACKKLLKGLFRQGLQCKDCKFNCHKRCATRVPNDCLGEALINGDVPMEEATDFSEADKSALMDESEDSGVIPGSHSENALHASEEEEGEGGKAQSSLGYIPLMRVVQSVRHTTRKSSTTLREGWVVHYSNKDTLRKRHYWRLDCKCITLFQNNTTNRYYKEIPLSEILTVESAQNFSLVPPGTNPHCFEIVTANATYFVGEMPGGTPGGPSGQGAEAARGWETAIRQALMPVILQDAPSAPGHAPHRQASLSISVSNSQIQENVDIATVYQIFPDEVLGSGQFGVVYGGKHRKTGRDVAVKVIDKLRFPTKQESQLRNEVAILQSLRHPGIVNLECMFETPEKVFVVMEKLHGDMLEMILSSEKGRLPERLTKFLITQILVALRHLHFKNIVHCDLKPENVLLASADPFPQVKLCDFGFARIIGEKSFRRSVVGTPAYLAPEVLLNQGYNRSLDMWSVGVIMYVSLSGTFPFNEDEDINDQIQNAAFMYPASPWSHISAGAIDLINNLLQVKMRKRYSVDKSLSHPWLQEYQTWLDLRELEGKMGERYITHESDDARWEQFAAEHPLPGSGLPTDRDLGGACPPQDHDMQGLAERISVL
UniProt Q86UU1, sequence (Q86UU1 whole entry, looked up): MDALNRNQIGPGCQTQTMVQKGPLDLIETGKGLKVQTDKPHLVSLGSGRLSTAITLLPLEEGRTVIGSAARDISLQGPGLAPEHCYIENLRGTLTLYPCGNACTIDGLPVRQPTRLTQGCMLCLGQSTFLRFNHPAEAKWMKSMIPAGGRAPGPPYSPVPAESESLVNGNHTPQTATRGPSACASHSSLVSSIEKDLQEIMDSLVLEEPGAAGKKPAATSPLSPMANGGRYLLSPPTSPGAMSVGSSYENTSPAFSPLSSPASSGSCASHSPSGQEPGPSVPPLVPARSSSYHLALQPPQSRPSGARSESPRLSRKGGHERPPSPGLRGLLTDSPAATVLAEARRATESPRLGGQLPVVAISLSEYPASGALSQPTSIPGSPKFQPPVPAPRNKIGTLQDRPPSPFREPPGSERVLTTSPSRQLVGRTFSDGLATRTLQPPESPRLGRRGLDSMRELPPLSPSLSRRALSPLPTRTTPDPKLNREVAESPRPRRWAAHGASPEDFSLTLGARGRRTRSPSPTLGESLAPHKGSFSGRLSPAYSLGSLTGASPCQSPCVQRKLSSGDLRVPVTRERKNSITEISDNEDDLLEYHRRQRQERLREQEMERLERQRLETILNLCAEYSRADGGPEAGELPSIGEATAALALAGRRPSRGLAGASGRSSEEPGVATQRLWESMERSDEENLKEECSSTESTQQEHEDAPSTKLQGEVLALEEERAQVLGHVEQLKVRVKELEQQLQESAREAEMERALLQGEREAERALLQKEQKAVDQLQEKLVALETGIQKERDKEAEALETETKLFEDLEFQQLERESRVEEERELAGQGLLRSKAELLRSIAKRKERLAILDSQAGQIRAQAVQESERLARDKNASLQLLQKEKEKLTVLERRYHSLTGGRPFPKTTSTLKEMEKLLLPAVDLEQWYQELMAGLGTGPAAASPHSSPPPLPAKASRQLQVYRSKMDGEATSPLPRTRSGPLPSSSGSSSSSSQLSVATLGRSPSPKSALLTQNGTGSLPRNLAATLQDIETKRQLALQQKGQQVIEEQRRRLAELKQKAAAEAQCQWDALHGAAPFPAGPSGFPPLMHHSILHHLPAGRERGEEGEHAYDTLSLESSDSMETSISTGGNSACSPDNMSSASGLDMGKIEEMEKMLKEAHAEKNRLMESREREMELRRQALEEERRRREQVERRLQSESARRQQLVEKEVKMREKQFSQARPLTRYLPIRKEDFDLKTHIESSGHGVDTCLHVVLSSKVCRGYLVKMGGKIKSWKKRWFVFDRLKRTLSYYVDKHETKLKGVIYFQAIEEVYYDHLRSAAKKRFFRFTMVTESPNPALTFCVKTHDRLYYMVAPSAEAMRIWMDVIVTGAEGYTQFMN
UniProt P17706, sequence (P17706 whole entry, looked up): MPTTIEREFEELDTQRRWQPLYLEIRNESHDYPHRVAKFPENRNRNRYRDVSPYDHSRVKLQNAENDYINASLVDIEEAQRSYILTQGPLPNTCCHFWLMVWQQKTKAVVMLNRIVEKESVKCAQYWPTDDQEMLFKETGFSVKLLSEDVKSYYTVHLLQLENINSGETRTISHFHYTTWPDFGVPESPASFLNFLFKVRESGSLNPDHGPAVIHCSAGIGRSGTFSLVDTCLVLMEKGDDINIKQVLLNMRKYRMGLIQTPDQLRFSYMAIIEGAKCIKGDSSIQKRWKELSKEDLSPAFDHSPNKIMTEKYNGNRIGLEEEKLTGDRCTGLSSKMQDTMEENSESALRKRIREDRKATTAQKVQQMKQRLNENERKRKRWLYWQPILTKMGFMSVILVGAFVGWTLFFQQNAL

On to POLR2M (UniProt Q6EEV4), for which the log2 fold change was 0.146 in assay [1]; -0.019 with vorinostat; -0.069 with silmitasertib; 0.06 in assay [2]; -0.022 with entospletinib.

PWP1 (UniProt Q13610): the log2 fold change in assay [1] was -0.082; with vorinostat it was 0.139; with silmitasertib, -0.033; in assay [2] it was 0.022; with entospletinib it was -0.003.

With PRKD2 isoform 3 (UniProt Q9BZL6), the log2 fold change in assay [1] was -0.043; in the assay with vorinostat, -0.326 (active); in the assay with silmitasertib, 0.051; in assay [2], 0.088; with entospletinib it was 0.052.

Turning to PPP2R5C isoform 2 (UniProt Q13362), the log2 fold change was -0.004 in assay [1], -0.12 with vorinostat, 0.015 with silmitasertib and 0.086 in assay [2].

Take PDAP1 (UniProt Q13442): the log2 fold change is 0.014 in assay [1]; 0.118 with vorinostat; 0.005 with silmitasertib; -0.004 in assay [2]; -0.027 with entospletinib.

For PHLDB1 (UniProt Q86UU1), the log2 fold change in assay [1] was 0.022; in the assay with vorinostat, -0.357 (active); with silmitasertib it was 0.012; in assay [2] it was 0.128; in the assay with entospletinib, 0.008.

Regarding PKP3 isoform 2 (UniProt Q9Y446), the log2 fold change is -0.021 in assay [1]; -0.286 (active) in the assay with vorinostat; -0.043 with silmitasertib; -0.063 in assay [2]; 0.002 with entospletinib.

In the case of PDCD4 (UniProt Q53EL6), the log2 fold change was 0.004 in assay [1]; -0.378 (active) with vorinostat; 0.014 in the assay with silmitasertib; 0.003 in assay [2]; 0.038 with entospletinib.

On to PTPN2 (UniProt P17706), for which the log2 fold change in assay [1] is -0.005; with vorinostat, -0.298 (active); with silmitasertib, 0.024; in assay [2], -0.002; with entospletinib, 0.07.

Take PRKDC (UniProt P78527): the log2 fold change was -0.089 in assay [1]; -0.426 (active) in the assay with vorinostat; 0.762 (active) with silmitasertib; 0.207 in assay [2]; 0.013 in the assay with entospletinib.

In the case of PRKCA (UniProt P17252), the log2 fold change in assay [1] is -0.045; with vorinostat, -0.14; with silmitasertib, 0.044; in assay [2] it was 0.087; with entospletinib, 0.018.

As for PKN1 isoform 2 (UniProt Q16512), the log2 fold change in assay [1] is 0.002; with vorinostat, -0.131; in the assay with silmitasertib it was -0.012; in assay [2], -0.138; with entospletinib, -0.009.

Regarding PPP3CA isoform 2 (UniProt Q08209), the log2 fold change in assay [1] is 0.006; with vorinostat, 0.042; with silmitasertib, 0.014; in assay [2] it was -0.025; with entospletinib, 0.066.

For PDE4DIP isoform 4 (UniProt Q5VU43), the log2 fold change in assay [1] is 0.077; with vorinostat, 0.029; with silmitasertib, -0.029; in assay [2] it was 0.057; with entospletinib, -0.025.

Consider POLD3 (UniProt Q15054), for which the log2 fold change is 0.045 in assay [1]; -0.335 (active) with vorinostat; -0.02 with silmitasertib; -0.03 in assay [2]; 0.011 with entospletinib.

PLXNB2 (UniProt O15031): the log2 fold change in assay [1] was 0.003; with vorinostat, 0.033; with silmitasertib, 0.001; in assay [2] it was 0.019; with entospletinib, -0.03.

In the case of PIK3CD (UniProt O00329), the log2 fold change is -0.059 in assay [1], -0.516 (active) with vorinostat, 0.223 in the assay with silmitasertib and -0.004 in assay [2].

Consider PTGS1 isoform 6 (UniProt P23219), for which the log2 fold change in assay [1] was -0.013; with vorinostat it was 0.05; with silmitasertib it was -0.033; in assay [2] it was 0.003; in the assay with entospletinib, -0.017.

For PIM1 isoform 2 (UniProt P11309), the log2 fold change is 0.098 in assay [1]; -0.188 with vorinostat; 0.212 in the assay with silmitasertib; 0.019 in assay [2]; 0.008 with entospletinib.

For the target PEX2 (UniProt P28328), the log2 fold change is -0.055 in assay [1], -0.25 with vorinostat, 0.042 with silmitasertib and 0.043 in assay [2].

Take PTP4A1 (UniProt Q93096): the log2 fold change in assay [1] is 0.019; with vorinostat it was -0.292 (active); with silmitasertib, -0.003; in assay [2] it was 0.014; in the assay with entospletinib it was -0.009.

Turning to PDS5A (UniProt Q29RF7), the log2 fold change was -0.001 in assay [1]; -0.525 (active) in the assay with vorinostat; 0.073 with silmitasertib; -0.01 in assay [2]; 0.047 with entospletinib.

For PPIC (UniProt P45877), the log2 fold change in assay [1] is 0.12; with vorinostat, 0.044; with silmitasertib, 0.021; in assay [2], 0.262.

For the target PRRC2A (UniProt P48634), the log2 fold change in assay [1] is 0.012; with vorinostat, 0.108; with silmitasertib it was -0.026; in assay [2], -0.018; in the assay with entospletinib, -0.003.

Regarding PCLAF (UniProt Q15004), the log2 fold change was 0.022 in assay [1]; -0.29 (active) with vorinostat; -0.029 in the assay with silmitasertib; -0.025 in assay [2]; 0.009 with entospletinib.
